# A selection: hits, their analogues and other compounds. The true share with any hit is near 2.4%.
# MITF TRPM1 HTS: activators of MITF-driven TRPM1 promoter activity in SK-MEL-5 cells; SK-MEL-5 TRPM1-promoter luciferase, 24 h; % of positive control, neutral wells = 0; activation, % at 12.5 µM; 300,000 compounds, 0.75% hits; AID 588334;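 active means mean activation of at least 80% with every replicate also reaching 80%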
# INS-1E GSIS act: GLuc luminescence reporter in INS-1E cells, primary screen for activators of glucose-dependent secretion of insulin; 370,000 compounds, 0.61% hits; activation, % at 16.6 µM; INS-1E GLuc reporter insulin secretion, 2-3 h; AID 743287;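 active means lowest replicate activation of at least 40%, so every replicate reaches that level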
# miR122 inh: miR-122 inhibition in Huh7 cells; 340,000 compounds, 0.3% hits; activation (reporter increase), % at 12.5 µM; Huh7 miR-122 Renilla luciferase sensor, 48 h; neutral wells = 0, positive control = 100;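 active means mean replicate activation score at least 90 and every replicate individually at or above 90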;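 further: higher luciferase means less miR-122 activity so hits act as miR-122 inhibitors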
# Dyrk1A ADPGlo: inhibitors of rat Dyrk1A kinase; Q63470; ADP-Glo luminescence, NFATc1 peptide; inhibition, % at 12.5 µM; 310,000 compounds, 0.43% hits; AID 504441
# NSD2 inh: inhibitors of human histone methyltransferase NSD2; O96028; NSD2 peptide methylation, AlphaScreen, 120 min; inhibition, % at 12.5 µM; 310,000 compounds, 0.54% hits; AID 743445
# Wnt act: activators of Wnt/beta-catenin signaling; Wnt/beta-catenin reporter cell assay, activator, plate reader; activation, % at 9.35 µM; 300,000 compounds, 1.2% hits; AID 743398; in the data active means activation above about 30%, passing the limit was not always enough
# Hits are given with their value; – = inactive; ? = inconclusive; · = no result shown. Unless noted, no stated cut-off is given here; in the data, active means inhibition above about 50%; inactive means the rest.
SMILES,MITF TRPM1 HTS,INS-1E GSIS act,miR122 inh,Dyrk1A ADPGlo,NSD2 inh,Wnt act
CCOc1ccc(CCNC(=O)COC(=O)CSc2ccccc2C)cc1OCC,–,57.2,·,–,–,–
CC(C)(C)c1cc(NCCCn2ccnc2)n2ncc(-c3ccccc3)c2n1,·,–,–,–,–,52.5
COc1cccc(S(=O)(=O)N[C@H]2CC[C@@H](CCNC(=O)Cc3ccncc3)O[C@H]2CO)c1,·,–,·,·,·,·
O=C(C[C@@H]1CC[C@@H](NS(=O)(=O)c2ccc(F)cc2)[C@@H](CO)O1)NCc1ccncn1,·,–,·,·,·,·
C[C@H]1CN([C@@H](C)CO)C(=O)c2cccc(NS(C)(=O)=O)c2O[C@H]1CN(C)Cc1ccc2c(c1)OCO2,·,–,–,·,·,·
Cc1cccc(C)c1Nc1nc2ccccc2o1,–,·,·,–,·,–
Cc1noc(C)c1S(=O)(=O)Nc1ccc2c(c1)C(=O)N([C@@H](C)CO)C[C@@H](C)[C@@H](CN(C)Cc1ccc(Oc3ccccc3)cc1)O2,·,–,–,·,·,·
COc1cc2c(cc1OC)-c1cc(NC3CCCCC3)nc(=O)n1CC2,–,72.4,–,–,–,·
COc1ccccc1-c1cn(CC[C@@H]2CC[C@H](NC(=O)NC(C)C)[C@H](CO)O2)nn1,·,–,·,·,·,·
Cc1noc(C)c1NC(=O)Nc1ccc2c(c1)C(=O)N([C@H](C)CO)C[C@H](C)[C@@H](CN(C)C(=O)Nc1ccccc1)OCCCC[C@@H](C)O2,·,–,–,·,·,·
O=C(OCc1c(-c2ccccc2)ncc2ccccc12)N1CCOCC1,101,–,·,–,·,37
CCC(=O)NC(=S)Nc1ccc(-c2nc3ccc(C)cc3s2)cc1,113,–,–,–,–,36
O=C(NC[C@H]1[C@H](c2ccccc2)[C@@H](CO)N1Cc1cccnc1)c1ccccn1,·,–,–,·,·,·
O=C(Nc1nccs1)C(=O)c1c[nH]c2ccccc12,?,·,–,–,–,59.2
COc1ccc(CCNC(=O)COC(=O)Cc2c[nH]c3ccccc23)cc1OC,–,52,–,–,–,–
CCc1ccc2c(c1)cc(CN(Cc1ccco1)C(C)=O)c1nnnn12,–,52,–,–,–,–
Cc1ccccc1-c1ccc2c(c1)O[C@@H](CN(C)C(=O)Nc1ccc(F)cc1)[C@@H](C)CN([C@@H](C)CO)S2(=O)=O,·,–,–,·,·,·
Cc1ccc([N+](=O)[O-])cc1NC(=O)c1ccccc1,–,–,–,–,–,–
Cc1cc(C)c(C)c(S(=O)(=O)NC2CCN(Cc3ccccc3)CC2)c1C,–,–,216,–,–,–
Cc1nonc1CN(C)C(=O)c1cc(COc2ccc(F)cc2Cl)on1,–,–,–,–,–,–
O=C(NCc1ccco1)Nc1ccc(Br)cc1Cl,91,–,–,–,–,·
Cn1c(C(=O)NCCN2CCOCC2)cc2c(=O)n(C)c3ccccc3c21,–,–,–,–,·,–
COCC(=O)Nc1ccc2c(c1)[C@@H]1C[C@H](CC(=O)NCC3CC3)O[C@@H](CO)[C@@H]1O2,·,–,–,·,·,·
CN(C)c1ccc(C(=O)N2CCN(c3cc(C(F)(F)F)nc4ccccc34)CC2)cc1,–,–,–,–,–,54.7
C[C@H]1CN([C@@H](C)CO)C(=O)Cc2cc(NC(=O)C3CC3)ccc2O[C@H]1CN(C)Cc1ccccc1,·,–,–,·,·,·
SMILES,MITF TRPM1 HTS,INS-1E GSIS act,miR122 inh,Dyrk1A ADPGlo,NSD2 inh,Wnt act
C(=N\Nc1nc(-c2ccccc2)cs1)/c1ccco1,97.2,–,–,–,–,·
CC1CC1C(=O)Nc1cc(C(F)(F)F)ccc1N1CCOCC1 (centres undefined),–,48,–,·,–,–
COc1ccc(C[C@@H]2CCc3cnnn3COC[C@H](C)NC2=O)cc1,·,–,·,·,·,·
C[C@@H]1CCCCO[C@H](CN(C)C(=O)Nc2ccccc2)[C@H](C)CN([C@@H](C)CO)C(=O)c2cc(NC(=O)Nc3cccc4ccccc34)ccc2O1,·,–,–,·,·,·
Cc1ccc(S(=O)(=O)Nc2ccc3c(c2)CC(=O)N([C@@H](C)CO)C[C@H](C)[C@@H](CN(C)C(=O)Nc2ccc4c(c2)OCO4)O3)cc1,·,–,–,·,·,·
CCC1(C)NC(=O)N(CC(=O)Nc2sc3c(c2C(=O)OC)CCCCC3)C1=O (centres undefined),–,–,·,–,–,–
CC(=O)c1cccc(-c2csc3ncnc(Sc4nnnn4C)c23)c1,·,42,–,·,·,–
CCOC(=O)Cc1nn(Cc2ccccc2)c(=O)c2ccccc12,–,89,·,–,–,–
Cc1cc(C)c(S(=O)(=O)NC2CCN(Cc3ccccc3)CC2)c(C)c1,–,–,–,–,–,–
Cc1ccc(C(C)C)c(OCCNCCc2ccccc2)c1,–,137.2,–,–,–,–
Oc1ccc(Cl)cc1/C=C/c1ccc2cccc(O)c2n1,–,–,140,–,–,–

# Compound activity (PubChem BioAssay)
